Experimental data as given in PubChem BioAssay AID1159580 (chemical genetic matrix, 2015).
In all, about 5,500 compounds went through this assay and about 2,000 (36%) were called active. Another 18% or so got no clear call; they are omitted. Cut-off read from the data, not from the text of the source: active = normalized growth mostly below about 0.91 (no sharp cut-off); inconclusive = no clear call, values can overlap the other calls; inactive = mostly above about 0.92. This is one part of the list.

Assay: chemical genetic growth profiling, strain panel (AID 1159580);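 note: tested at 20 µM; growth read once vehicle control cultures reached saturation at 30 °C; 1 = growth at the plate median or of vehicle wells; lower values mean less growth of the strain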
Conditions: growth OD
[1] = S. cerevisiae deletion strains, locus YAL040C, strain CLN3, hits give low values
[2] = S. cerevisiae deletion strains, locus YCL061C, strain MRC1 (second series), hits give low values
[3] = S. cerevisiae deletion strains, locus YDR150W, strain NUM1, hits give low values
[4] = S. cerevisiae deletion strains, locus YDR363W, strain ESC2, hits give low values
[5] = S. cerevisiae deletion strains, locus YER002W, strain NOP16, hits give low values
[6] = S. cerevisiae deletion strains, locus YGR229C, strain SMI1, hits give low values
[7] = S. cerevisiae deletion strains, locus YJR075W, strain HOC1, hits give low values
[8] = S. cerevisiae deletion strains, locus YMR263W, strain SAP30, hits give low values
[9] = S. cerevisiae deletion strains, locus YMR307W, strain GAS1, hits give low values
[10] = S. cerevisiae deletion strains, locus YNL128W, strain TEP1, hits give low values
[11] = S. cerevisiae deletion strains, locus YNL153C, strain GIM3, hits give low values
[12] = S. cerevisiae deletion strains, locus YNL175C, strain NOP13, hits give low values
[13] = S. cerevisiae deletion strains, locus YNL197C, strain WHI3, hits give low values
[14] = S. cerevisiae deletion strains, locus YNL224C, strain SQS1, hits give low values
[15] = S. cerevisiae deletion strains, locus YNL322C, strain KRE1, hits give low values
[16] = S. cerevisiae deletion strains, locus YOR083W, strain WHI5 (second series), hits give low values
[17] = S. cerevisiae deletion strains, locus YPL055C, strain LGE1, hits give low values
[18] = S. cerevisiae deletion strains, locus YPL241C, strain CIN2, hits give low values
[19] = S. cerevisiae deletion strains, locus YAL013W, strain DEP1, hits give low values

Measured: normalized growth

O=C(O)CCCCCC[C@H]1C(=O)NC(=O)N1CC[C@@H](O)C1CCCCC1
inactive: [1] 0.969 | [2] 0.985 | [3] 0.996 | [4] 0.985 | [5] 0.936 | [6] 0.999 | [7] 0.996 | [8] 0.993 | [9] 1 | [10] 0.942 | [11] 0.971 | [12] 0.987 | [13] 0.962 | [14] 0.982 | [15] 0.99 | [16] 0.985

COc1ccccc1C1OC(=O)CC1C(=O)O (configuration not stated)
inactive: S. cerevisiae deletion strains, locus YBR229C, strain ROT2, hits give low values 1.02 | S. cerevisiae deletion strains, locus YCL061C, strain MRC1, hits give low values 0.989 | S. cerevisiae deletion strains, locus YDL101C, strain DUN1, hits give low values 1 | S. cerevisiae deletion strains, locus YDL134C, strain PPH21, hits give low values 1.03 | [3] 0.947 | S. cerevisiae deletion strains, locus YEL061C, strain CIN8, hits give low values 1 | S. cerevisiae deletion strains, locus YGR078C, strain PAC10, hits give low values 0.987 | S. cerevisiae deletion strains, locus YHR030C, strain SLT2, hits give low values 0.963 | S. cerevisiae deletion strains, locus YHR087W, strain rtc3, hits give low values 1.03 | S. cerevisiae deletion strains, locus YJL187C, strain SWE1, hits give low values 1.01 | S. cerevisiae deletion strains, locus YJR043C, strain POL32, hits give low values 0.98 | [7] 0.986 | S. cerevisiae deletion strains, locus YLR039C, strain RIC1, hits give low values 1.02 | S. cerevisiae deletion strains, locus YLR058C, strain SHM2 (second series), hits give low values 1.01 | S. cerevisiae deletion strains, locus YLR085C, strain ARP6, hits give low values 1.02 | S. cerevisiae deletion strains, locus YLR262C, strain YPT6, hits give low values 1.02 | S. cerevisiae deletion strains, locus YML094W, strain GIM5, hits give low values 1.02 | S. cerevisiae deletion strains, locus YMR219W, strain ESC1, hits give low values 1.01 | [8] 0.968 | [10] 1.02 | [11] 1 | S. cerevisiae deletion strains, locus YNL298W, strain CLA4 (second series), hits give low values 0.998 | [15] 0.999 | S. cerevisiae deletion strains, locus YNR030W, strain Alg12, hits give low values 1.01 | S. cerevisiae deletion strains, locus YOL006C, strain TOP1, hits give low values 1.07 | [17] 0.955 | [18] 0.989 | S. cerevisiae deletion strains, locus YPR135W, strain CTF4, hits give low values 1.02 | S. cerevisiae strains, strain wild type, hits give low values 1.02

N=C(N)c1ccc(OCCCCCOc2ccc(C(=N)N)cc2)cc1 (tested in a mixture with another compound)
inactive: [19] 0.943 | [1] 0.944 | [2] 0.981 | [3] 0.963 | [4] 0.961 | [5] 0.95 | [8] 0.983 | [12] 0.962 | [13] 0.943 | [14] 0.946 | [16] 0.944 | [17] 0.912 | [18] 0.95

N=C(N)c1ccc(N)cc1
inactive: [19] 1.01 | [1] 0.975 | [2] 0.998 | [4] 0.981 | [5] 0.997 | [6] 1.01 | [9] 1 | [10] 0.978 | [11] 1 | [12] 1.01 | [13] 0.994 | [14] 0.968 | [16] 0.981 | [18] 1
